Source: the OligoGym collection

Target: DNAJC13
Assay: pooled miR-30 sensor sort-seq; sequence = guide strand
Conditions: shRNA
Note: reference of the scale not given here.

Sequence | sensor-assay potency score (higher = more potent)
TACTAATTCACTCTGCTCCTTC | 0.364
TATCTTTCAGTTCTTCTCGTGT | -0.0145
TAGACCAACAGTATCTGCTCGC | 0.515
TTAAGGAAGAGAATCAACCTAT | -0.138
TTGAATTGCAGAACATATCCAG | 0.63
TTGTCTCTAACATGCATCCGAT | -1.12
TTCAATTACATTGCTTTGCAGT | -0.243
TATCTTGTCCTTTTGTCTCTTC | 0.492
TTGATTATTTTTGTACTCGATG | -0.943
TTGTTGTGTAGAAACATGCCAG | -0.232
TTGTGCTACTAATTCACTCTGC | 0.635

Target: DNAJC19
Assay: as above
Conditions: shRNA

Sequence | sensor-assay potency score (higher = more potent)
TAAATCTTTAGCTTCATTGATT | -0.54
TTGATATTGAGAACATTTCAGT | -0.702
TTCACTTTTAAATACAAGGTTC | -0.645
TTTAAAAGCATAATTCGTCGAT | 0.123
TTCGTCGATGAGCATCTCTTAT | -1.36
TAAAATTGTAGCTCTGAGGCAT | 0.463
TTCAGTTTTGCTAACAGGGTTT | -0.256
TAAACAAGAAAATTATACCAAG | -1.18
TTTTTTAAAATTGTAGCTCTGA | 0.364
TTAAAAGCATAATTCGTCGATG | -0.449
ATGAACAATATTTCTATTCAGA | -0.967
TTTATTAGTGTATAAATTCTAA | -0.615

Target: DNAJC4
Assay: as above
Conditions: shRNA

Sequence | sensor-assay potency score (higher = more potent)
TGCATCTGCTTCACCTTCCTGA | -0.639
TTGTCATGGACTGTGGTTCGTG | -0.505
TTTGGTGGGCAGACTTGTCATG | -0.548
TTGTCGCTCCTGCTGAAGGATG | -1.56
TTGTTTGTGTTGCTGCTGCCTC | -0.896
TTCATCCATGAAGTTAAGGTGC | -0.818
TAGCCGTTGTCGCTCCTGCTGA | -1.23
TTTGGGGGACTACCTGAGCGGA | -1.85
TCGCTCAGCTCCACAAAGCGGC | -1.13
TAGAAGGCTGTGATGATCCGAT | 0.303
TTGGGGGACTACCTGAGCGGAG | -1.16
TTAACTTCCTCAGTGCTGGCAC | 0.72

Target: DNAJC8
Assay: as above
Conditions: shRNA

Sequence | sensor-assay potency score (higher = more potent)
TTTCACAGTGTGTTCCACGTAT | 0.15
TTTATATACAGCTTGTTTGAAC | -0.768
TTTCTAACCATCACAATTCAGT | -0.77
TTTTTCGAAGTTAGAACCGAGT | -0.8
TTTCTTGAGCTTCAATCTCTTC | -0.98
